The AC50 is the concentration giving half of the maximal activity seen.

Activity calls are given as the source filed them. Rule for the calls: active = hit-call score of the fitted dose curve at least 0.9, where 1 is the maximum; inactive = score below 0.9.

In this assay the test system is NCBI gene 100038242. In words: CCTE_GLTED_xDIO3: CCTE's Xenopus Iodothyronine Deiodinase Type 3 (xDIO3) Inhibition Assay, Great Lakes Toxicology and Ecology Division (GLTED) Lab. As for the experimental part: CCTE_GLTED_xDIO3 is a cell-free, single-readout assay designed to test the inhibitory activity of chemicals toward Xenopus (frog) iodothyronine Deiodinase Type 3 (DIO3) enzyme. Enzyme is incubated in presence of test chemical for 3 hours during which uninhibited enzyme liberates free iodide from substrate. Free iodide is measured in a second step using the Sandell-Kolthoff method.CCTE_GLTED_xDIO3 is the assay component measured from the CCTE_GLTED_xDIO assay. It is designed to make measurements of enzyme activity, a form of enzyme reporter, as detected with absorbance signals by spectrophotometry.Data from the assay component CCTE_GLTED_xDIO3 was analyzed at the assay endpoint CCTE_GLTED_xDIO3 in the positive analysis fitting direction relative to DMSO as the negative control and baseline of activity. Using a type of enzyme reporter, loss-of-signal activity can be used to understand deiodinase Type 3 activity. To generalize the intended target to other relatable targets, this assay endpoint is annotated to the 'deiodinase' intended target family, where the subfamily is 'deiodinase Type 3'.
[…]
Regarding `C=C(C)C(=O)OCC(F)(F)C(F)(F)C(F)(F)F`, the result was inactive. For the molecule `C=C(C)C(=O)OCC(F)(F)C(F)(F)C(F)(F)C(F)F`, the half-maximal activity concentration (AC50) was 17.7 µM (active). For the molecule `O=P(O)(O)CCC(F)(F)C(F)(F)C(F)(F)C(F)(F)C(F)(F)C(F)(F)C(F)(F)C(F)(F)F`, the call was inactive.

Consider `OC(O)(C(F)C(O)(O)C(F)(F)F)C(F)(F)F`, for which the concentration at half-maximal activity (AC50) is 19.8 µM (active). Turning to `O=C(O)C(F)(F)C(F)(F)C(F)(F)C(F)(F)C(F)(F)C(F)(F)C(F)(F)C(F)(F)Cl`, the outcome was inactive.

Take `C=CC(=O)OCC(F)(F)C(F)(F)C(F)(F)C(F)(F)C(F)(F)C(F)(F)C(F)(F)C(F)F`: the AC50 is 20.7 µM (active). `O=C(O)C(F)(F)OC(F)(F)C(F)(F)OC(F)(F)C(F)(F)OC(F)(F)C(F)(F)C(F)(F)C(F)(F)F`: the AC50 was 72.2 µM (active).

Turning to `O=C(Cl)C(F)(F)C(F)(F)C(F)(F)C(F)(F)C(F)(F)C(F)(F)C(F)(F)C(F)(F)F`, the result was inactive. As to `O=C(O)C(F)(F)C(F)(F)C(F)(F)C(F)(F)C(F)(F)C(F)(F)C(F)(F)C(F)(F)C(F)(F)C(F)F`, the concentration at half-maximal activity (AC50) was 161 µM (active). Take `C=CC(=O)OCC(F)(F)C(F)(F)C(F)(F)COC(=O)C=C`: the AC50 is 33.5 µM (active). Take `O=C(O)C(F)(F)C(F)(F)C(F)(F)C(F)(F)C(F)(F)C(F)(F)C(F)(F)C(F)(F)C(F)(F)C(F)(F)C(F)(F)C(F)(F)F`: the result was inactive. For `C=CC(=O)OCC(F)(F)C(F)(F)C(F)(F)C(F)(F)COC(=O)C=C`, the AC50 was 15.9 µM (active).

For the molecule `C=CC(=O)OCCC(F)(F)C(F)(F)C(F)(F)C(F)(F)F`, the half-maximal activity concentration (AC50) is 24.4 µM (active). `COc1cc(O)c(CC=C(C)C)c(O)c1C(=O)/C=C/c1ccc(O)cc1`: the AC50 was 0.16 µM (active).

(Values after PubChem BioAssay AID2284339 (EPA ToxCast).)
